# In all, about 5,500 compounds went through this assay and about 2,000 (36%) were called active. About 18% were inconclusive and are not listed. The list shows a part of the results. Values without a mark were called inactive. Cut-off read from the data, not from the text of the source: active = normalized growth mostly below about 0.91 (no sharp cut-off); inconclusive = no clear call, values can overlap the other calls; inactive = mostly above about 0.92.
# Test: chemical genetic growth profiling, strain panel (AID 1159580);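 note: tested at 20 µM; growth read once vehicle control cultures reached saturation at 30 °C; 1 = growth at the plate median or of vehicle wells; lower values mean less growth of the strain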
# Conditions: growth OD
compound,measurement,setting,value
COc1c2ccoc2cc2oc(C)cc(=O)c12,normalized growth,"S. cerevisiae deletion strains, locus YKL009W, strain mrt4, hits give low values",0.965
same,normalized growth,"S. cerevisiae deletion strains, locus YKL068W, hits give low values",0.982
same,normalized growth,"S. cerevisiae deletion strains, locus YKL085W, strain MDH1 (second series), hits give low values",0.974
same,normalized growth,"S. cerevisiae deletion strains, locus YKL085W, strain MDH1, hits give low values",0.974
same,normalized growth,"S. cerevisiae deletion strains, locus YKL160W, strain elf1, hits give low values",0.993
same,normalized growth,"S. cerevisiae deletion strains, locus YKL190W, strain CNB1, hits give low values",0.978
same,normalized growth,"S. cerevisiae deletion strains, locus YKR001C, strain vps1, hits give low values",0.961
same,normalized growth,"S. cerevisiae deletion strains, locus YKR026C, strain gcn3, hits give low values",0.982
same,normalized growth,"S. cerevisiae deletion strains, locus YKR091W, strain srl3, hits give low values",0.998
same,normalized growth,"S. cerevisiae deletion strains, locus YLL001W, strain dnm1, hits give low values",0.998
same,normalized growth,"S. cerevisiae deletion strains, locus YLL026W, hits give low values",0.992
same,normalized growth,"S. cerevisiae deletion strains, locus YLL041C, strain sdh2, hits give low values",1.01
same,normalized growth,"S. cerevisiae deletion strains, locus YLR027C, strain aat2, hits give low values",0.997
same,normalized growth,"S. cerevisiae deletion strains, locus YLR039C, strain RIC1, hits give low values",0.968
same,normalized growth,"S. cerevisiae deletion strains, locus YLR058C, strain SHM2, hits give low values",0.936
same,normalized growth,"S. cerevisiae deletion strains, locus YLR102C, strain apc9, hits give low values",0.992
same,normalized growth,"S. cerevisiae deletion strains, locus YLR113W, strain HOG1, hits give low values",1.1
same,normalized growth,"S. cerevisiae deletion strains, locus YLR221C, strain rsa3, hits give low values",0.987
same,normalized growth,"S. cerevisiae deletion strains, locus YLR258W, strain gsy2, hits give low values",0.987
same,normalized growth,"S. cerevisiae deletion strains, locus YLR262C, strain YPT6 (second series), hits give low values",1.03
same,normalized growth,"S. cerevisiae deletion strains, locus YLR262C, strain YPT6, hits give low values",0.92
same,normalized growth,"S. cerevisiae deletion strains, locus YLR268W, strain sec22, hits give low values",1.02
same,normalized growth,"S. cerevisiae deletion strains, locus YLR320W, strain mms22, hits give low values",0.993
same,normalized growth,"S. cerevisiae deletion strains, locus YLR330W, strain CHS5, hits give low values",0.986
same,normalized growth,"S. cerevisiae deletion strains, locus YLR342W, strain FKS1 (second series), hits give low values",1.01
same,normalized growth,"S. cerevisiae deletion strains, locus YLR342W, strain FKS1, hits give low values",0.984
same,normalized growth,"S. cerevisiae deletion strains, locus YLR357W, strain rsc2, hits give low values",0.98
same,normalized growth,"S. cerevisiae deletion strains, locus YLR370C, strain arc18, hits give low values",0.992
same,normalized growth,"S. cerevisiae deletion strains, locus YLR371W, strain rom2, hits give low values",0.986
same,normalized growth,"S. cerevisiae deletion strains, locus YLR384C, strain iki3, hits give low values",1
same,normalized growth,"S. cerevisiae deletion strains, locus YLR418C, strain cdc73, hits give low values",0.835 (active)
same,normalized growth,"S. cerevisiae deletion strains, locus YML016C, strain PPZ1, hits give low values",0.977
same,normalized growth,"S. cerevisiae deletion strains, locus YML032C, strain rad52, hits give low values",0.912
same,normalized growth,"S. cerevisiae deletion strains, locus YML120C, strain ndi1, hits give low values",1.02
same,normalized growth,"S. cerevisiae deletion strains, locus YML124C, strain tub3, hits give low values",0.99
same,normalized growth,"S. cerevisiae deletion strains, locus YMR058W, strain fet3, hits give low values",1
same,normalized growth,"S. cerevisiae deletion strains, locus YMR078C, strain ctf18, hits give low values",0.977
same,normalized growth,"S. cerevisiae deletion strains, locus YMR125W, strain sto1, hits give low values",0.997
same,normalized growth,"S. cerevisiae deletion strains, locus YMR129W, hits give low values",0.999
same,normalized growth,"S. cerevisiae deletion strains, locus YMR205C, strain PFK2, hits give low values",1.01
same,normalized growth,"S. cerevisiae deletion strains, locus YMR223W, strain ubp8, hits give low values",0.956
same,normalized growth,"S. cerevisiae deletion strains, locus YMR231W, strain pep5, hits give low values",1.01
same,normalized growth,"S. cerevisiae deletion strains, locus YMR307W, strain GAS1, hits give low values",0.961
same,normalized growth,"S. cerevisiae deletion strains, locus YNL067W, strain RPL9B, hits give low values",0.96
same,normalized growth,"S. cerevisiae deletion strains, locus YNL071W, strain lat1, hits give low values",0.993
same,normalized growth,"S. cerevisiae deletion strains, locus YNL128W, strain TEP1, hits give low values",0.943
same,normalized growth,"S. cerevisiae deletion strains, locus YNL153C, strain GIM3, hits give low values",0.93
same,normalized growth,"S. cerevisiae deletion strains, locus YNL183C, strain NPR1, hits give low values",0.983
same,normalized growth,"S. cerevisiae deletion strains, locus YNL209W, strain ssb2, hits give low values",0.983
same,normalized growth,"S. cerevisiae deletion strains, locus YNL233W, strain BNI4, hits give low values",0.924
same,normalized growth,"S. cerevisiae deletion strains, locus YNL248C, strain rpa49, hits give low values",1
same,normalized growth,"S. cerevisiae deletion strains, locus YNL250W, strain rad50, hits give low values",0.987
same,normalized growth,"S. cerevisiae deletion strains, locus YNL271C, strain bni1, hits give low values",0.986
same,normalized growth,"S. cerevisiae deletion strains, locus YNL298W, strain CLA4, hits give low values",0.975
same,normalized growth,"S. cerevisiae deletion strains, locus YNL307C, strain MCK1, hits give low values",0.991
same,normalized growth,"S. cerevisiae deletion strains, locus YNL322C, strain KRE1 (second series), hits give low values",0.984
same,normalized growth,"S. cerevisiae deletion strains, locus YNL322C, strain KRE1, hits give low values",0.976
same,normalized growth,"S. cerevisiae deletion strains, locus YNR049C, strain mso1, hits give low values",0.993
same,normalized growth,"S. cerevisiae deletion strains, locus YNR052C, strain pop2, hits give low values",0.977
same,normalized growth,"S. cerevisiae deletion strains, locus YOL006C, strain TOP1, hits give low values",0.946
same,normalized growth,"S. cerevisiae deletion strains, locus YOL012C, strain htz1",1.83
same,normalized growth,"S. cerevisiae deletion strains, locus YOL147C, strain pex11, hits give low values",0.984
same,normalized growth,"S. cerevisiae deletion strains, locus YOR001W, strain rrp6, hits give low values",0.982
same,normalized growth,"S. cerevisiae deletion strains, locus YOR061W, strain CKA2, hits give low values",0.959
same,normalized growth,"S. cerevisiae deletion strains, locus YOR069W, strain VPS5, hits give low values",0.993
same,normalized growth,"S. cerevisiae deletion strains, locus YOR070C, strain gyp1, hits give low values",0.984
same,normalized growth,"S. cerevisiae deletion strains, locus YOR080W, strain dia2, hits give low values",1.02
same,normalized growth,"S. cerevisiae deletion strains, locus YOR083W, strain WHI5, hits give low values",0.994
same,normalized growth,"S. cerevisiae deletion strains, locus YOR106W, strain vam3, hits give low values",0.994
same,normalized growth,"S. cerevisiae deletion strains, locus YOR136W, strain idh2, hits give low values",0.996
same,normalized growth,"S. cerevisiae deletion strains, locus YOR144C, strain elg1, hits give low values",0.989
same,normalized growth,"S. cerevisiae deletion strains, locus YOR184W, strain ser1, hits give low values",0.967
same,normalized growth,"S. cerevisiae deletion strains, locus YOR231W, strain MKK1, hits give low values",1.07
same,normalized growth,"S. cerevisiae deletion strains, locus YOR265W, strain rbl2, hits give low values",1
same,normalized growth,"S. cerevisiae deletion strains, locus YOR270C, strain vph1, hits give low values",0.997
same,normalized growth,"S. cerevisiae deletion strains, locus YOR290C, strain snf2, hits give low values",0.974
same,normalized growth,"S. cerevisiae deletion strains, locus YOR316C, strain cot1, hits give low values",0.995
same,normalized growth,"S. cerevisiae deletion strains, locus YPL051W, strain arl3, hits give low values",0.979
same,normalized growth,"S. cerevisiae deletion strains, locus YPL078C, strain atp4, hits give low values",0.992
same,normalized growth,"S. cerevisiae deletion strains, locus YPL106C, strain sse1, hits give low values",0.95
same,normalized growth,"S. cerevisiae deletion strains, locus YPL240C, strain hsp82, hits give low values",0.99
same,normalized growth,"S. cerevisiae deletion strains, locus YPL241C, strain CIN2, hits give low values",0.976
same,normalized growth,"S. cerevisiae deletion strains, locus YPL256C, strain CLN2, hits give low values",1.05
same,normalized growth,"S. cerevisiae deletion strains, locus YPR119W, strain clb2, hits give low values",0.986
same,normalized growth,"S. cerevisiae deletion strains, locus YPR141C, strain kar3, hits give low values",0.984
same,normalized growth,"S. cerevisiae deletion strains, locus YPR163C, strain tif3, hits give low values",0.978
same,normalized growth,"S. cerevisiae deletion strains, locus YPR167C, strain met16, hits give low values",0.991
same,normalized growth,"S. cerevisiae deletion strains, strain wtn01, hits give low values",1.03
same,normalized growth,"S. cerevisiae strains, strain wild type, hits give low values",0.965
